# TGFb SMAD3 inh: qHTS for Inhibitors of TGF-b | Potency, µM (top dose mostly 46.1 µM), without a hit: at the highest dose activity, negative = inhibition, usual class: inhibitors | 410,000 compounds, 1.2% hits | HepG2 CAGA-GFP TGF-b/SMAD3 reporter, GFP fluorescence, 18 h; TGF-beta stimulated, 500 pg/mL final; note: % is set by controls: 0 for no effect and ±100 for the full control effect; nearly all actives have a fitted effect of over 65% in size
#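 Read-out: total well GFP (ex488/em500-530) summed from mean per-cell fluorescence. Cells: HEPG2 CAGA-GFP, 1% FBS DMEM, 18 h at 37 degrees C with 500 pg/mL final TGF-beta. Unstimulated wells served as the full-inhibition control; stimulated DMSO wells = 0%.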
# TDP1 cell CPT: qHTS for Inhibitors of human tyrosyl-DNA phosphodiesterase 1 (TDP1): qHTS in cells in presence of CPT; chicken DT40 Tdp1-/-;hTDP1 cells + 20 nM CPT, ATP luminescence, 48 h; Potency, µM (top dose mostly 46.2 µM), for the others: at the top dose activity change, negative = growth inhibition, hits mostly inhibitors; 420,000 compounds, 12% hits; AID 686979, 2013; note: % is set by controls: 0 for no effect and ±100 for the full control effect; nearly all actives have a fitted effect of over 55% in size
#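 Chicken DT40 Tdp1-/- cells stably complemented with human TDP1 were seeded at 400 cells/well in medium containing 20 nM camptothecin, exposed to pin-transferred compounds, and grown at 37 °C for at least 48 hr. Viability was read as ATP luminescence.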
# DT40 TDP1 no CPT: qHTS for Inhibitors of human tyrosyl-DNA phosphodiesterase 1 (TDP1): qHTS in cells in absence of CPT. DT40 Tdp1-/- hTDP1 cells, no CPT, ATP luminescence, 48 h. Potency, µM (top dose mostly 46.2 µM), for the others: at the highest dose activity change, negative = growth inhibition, hits mostly inhibitors. 420,000 compounds, 15% hits. AID 686978, 2013; note: % is set by controls: 0 for no effect and ±100 for the full control effect; nearly all actives have a fitted effect of over 55% in size
#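 Growth of hTDP1-complemented DT40 Tdp1-knockout cells is measured by ATP luminescence after at least 48 hr compound exposure at 37 °C, with DMSO substituting for the 20 nM CPT used in the parallel screen.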
# ATXN2 expr inh: Primary qHTS for Inhibitors of ATXN expression. HEK-293 ATXN2-luciferase reporter, luminescence, 24 h. Potency, µM (series often up to 57 µM), inactives show at the top dose activity change, negative = inhibition, usual class: inhibitors. 360,000 compounds, 0.72% hits. AID 1745845, 2022; note: % is set by controls: 0 for no effect and ±100 for the full control effect; nearly all actives have a fitted effect of over 55% in size
#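 ATXN2-luciferase reporter cells (luciferase flanked by upstream and downstream ATXN2 gene portions) were treated 24 h at 37 °C with compounds at up to 57 uM. SteadyGlo luminescence gave expression; GF-AFC fluorescence gave viability.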
# HepG2 tox: qHTS for Inhibitors of TGF-b: Cytotox Counterscreen | 410,000 compounds, 0.76% hits | Potency, µM (titrated, usually from 46.1 µM), inactives show at the top dose activity change, negative = cytotoxicity, actives largely listed as cytotoxic | HepG2 CAGA-GFP viability, ATP luminescence, 18 h
#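 HepG2 CAGA-GFP cells (1000/well, DMEM with 1% FBS) received compound, then TGF-beta at 500 pg/mL final, and were incubated 18 hours at 37 degrees C. Viability was read by CellTiter-Glo luminescence. Media-only wells were set as complete cell-killing and DMSO as no toxicity.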
# S2 tox: Viability Counterscreen for Primary qHTS for Inhibitors of ATXN expression; AID 651635, 2014; Potency, µM (doses to about 56.7 µM), most hits filed as cytotoxic; S2 cells (HEK-293 line with an ATXN2-luciferase reporter) viability, CellTiter-Fluor protease fluorescence, 24 h; 400,000 compounds, 0.49% hits; note: nearly all actives have a fitted effect of over 40% in size
# The depositor's hits bear a star; i = inactive; u = inconclusive; x = not tested or not shown; [ ] = dose if it differs, or a comment. Rows were chosen to be rich in hits. Some 17% of all compounds tested hit in one or more screens of this group. Calls come from the whole dose curve; as a rule, active = well fitted curve in the direction sought with a large enough effect; inconclusive = small, poorly fitted or top-dose-only effect, or another doubt; inactive = no such curve, though single readings can be large; an effect the other way counts as inactive or inconclusive. Potency is the fitted concentration of half-maximal effect.
SMILES,TGFb SMAD3 inh,TDP1 cell CPT,DT40 TDP1 no CPT,ATXN2 expr inh,HepG2 tox,S2 tox
CCOc1ccc(S(=O)(=O)Nc2cccc(C(=O)N(C)Cc3cccc(OC)c3OC)c2)cc1,3.2%,u,-24.3%,4.2%,-19.1%,i
CCCNC(=O)Nc1ccc2c(c1)N(C)C(=O)c1ccccc1S2,15.5%,-25.0%,u,-11.3%,-12.9%,i
Cn1nc(C(C)(C)C)cc1C(=O)N1CCCC(c2cc(C(=O)Nc3ccccc3Cl)no2)C1 (stereo unspecified),-11.2%,u,23.1µM*,u,-25.5%,i
CCN(Cc1nc2ccccc2c(=O)[nH]1)C(=O)c1cc2c(s1)CCCCC2,7.8%,14.6µM*,u,-13.8%,-49.5%,i
COc1ccc(Cn2c(SCC(=O)N3CCN(c4ccc(F)cc4)CC3)nc3ccccc32)cc1,-15.9%,20.6µM*,20.6µM*,-1.9%,-2.0%,i
CN1CCC(=NNC(=O)C(=O)Nc2ccccc2F)CC1,1.9%,-10.8%,-6.7%,-17.7%,-6.7%,i
CN(C)N=Nc1ccc(-c2cn(Cc3ccccc3)cn2)cc1,0.1%,-0.2%,25.9µM*,9.3%,1.7%,i
COc1ccc(CNC(=O)c2nn(-c3ccccc3)cc2OC)cc1,-18.2%,2.4%,u,-14.5%,-21.6%,i
CC1Cc2nc(SCC(=O)Nc3ccc4c(c3)OCO4)n(Cc3ccccc3)c(=O)c2S1 (stereo unspecified),-9.1%,16.4µM*,u,105.8%,-3.9%,i
O=C1Cc2ccccc2C(=O)N1Nc1ccccc1,-11.8%,u,u,-23.0%,8.9%,i
CCOc1ccc(S(=O)(=O)Nc2cc(Cl)ccc2OC)c2cccnc12,u,14.6µM*,14.6µM*,-24.7%,-27.2%,i
Cc1ccc(CSc2cn(CC(=O)N3CCCCC3)c3ccccc23)cc1,u,u,23.1µM*,x,-23.2%,x
Cc1cccc(C(=O)NCC(c2ccc(F)cc2)N2CCOCC2)c1 (stereo unspecified),-4.4%,0.5%,1.2%,-5.4%,-1.2%,u
CC1CCCC(NC(=S)Nc2cccc(S(=O)(=O)N(C)C)c2)C1C (stereo unspecified),u,u,18.4µM*,-6.3%,-19.8%,i
Cc1ccccc1-n1c(SCC(=O)NC2CC2)nc2ccccc2c1=O,8.1%,u,16.4µM*,x,-4.8%,u
Cc1cccc(N2C(=O)C=CC2=O)c1,-11.4%,2.59µM*,4.61µM*,-1.2%,-7.9%,i
O=C(N/N=C/C(Cl)=C/c1ccccc1)c1ccccc1F,25.4%,u,u,8.2%,-4.7%,i
CCCCN(CCCC)c1nc(OC)nc(-n2nnc(C(C)=O)c2C)n1,10.4%,23.1µM*,u,21.6%,-5.6%,i
COc1ccc(NC(=O)C2COc3ccccc3C2)cc1Cl (stereo unspecified),19.2%,18.4µM*,16.4µM*,-8.0%,-2.1%,i
CCOc1ccc(-c2cn(-c3ccccc3OC)c(=S)[nH]2)cc1,0.0%,u,18.4µM*,-5.1%,5.1%,u
CCC(Oc1ccccc1F)C(=O)Nc1cc(-c2ccccc2)no1 (stereo unspecified),10.5%,u,u,-3.3%,-8.9%,i
COc1cc2c(cc1NC(=O)COC(=O)[C@@H](NS(=O)(=O)c1cccc(Cl)c1)C(C)C)oc1ccccc12,u,u,16.4µM*,9.9%,-36.1%,i
CCC1=[N+](CC(=O)c2ccc(Br)cc2)CCn2c(C)ccc21,-14.4%,u,10.3µM*,x,-35.8%,i
Cc1ccc(Cn2c(CNS(=O)(=O)c3cccc([N+](=O)[O-])c3)nc3cccnc32)cc1,u,u,u,x,-40.8%,x
Cc1cccc(-n2nc(C(=O)c3ccco3)cc(-c3nc4ccccc4[nH]3)c2=N)c1,-6.9%,16.4µM*,8.2µM*,x,-7.5%,i
SMILES,TGFb SMAD3 inh,TDP1 cell CPT,DT40 TDP1 no CPT,ATXN2 expr inh,HepG2 tox,S2 tox
O=C1C2CC=CCC2C(=O)N1Cc1ccccc1 (stereo unspecified),1.3%,-0.2%,-9.7%,5.2%,-17.8%,i
COC(=O)c1cc(-c2ccc(C)o2)nc2ccccc12,u,7.31µM*,14.6µM*,2.8%,-13.3%,i
COc1cccc(-c2nc3c(C#N)c[nH]n3c2NC2CCCCC2)c1,-13.6%,u,u,13.6%,-0.8%,i
COc1ccc(C(=O)C2CCCN(Cc3nc4ccccc4nc3C)C2)cc1OC (stereo unspecified),0.5%,-22.6%,u,-12.8%,-30.0%,i
CCOC(=O)c1cnc2c(OC)cccc2c1N1CCN(c2ccccc2F)CC1,u,18.4µM*,18.4µM*,-4.2%,-88.3%,u
CCOc1ccc(CCNC(=O)CN2C(=O)C(CC)Oc3ccccc32)cc1OCC (stereo unspecified),-16.7%,u,u,x,-16.7%,x
Cc1ccc(C(=O)n2c3ccccc3c3ccccc32)cc1,-9.4%,5.8µM*,6.51µM*,-3.5%,-6.8%,i
O=C(Nc1ccc(N2CCCC2)c(Cl)c1)c1ccco1,10.7%,u,u,6.4%,-34.1%,i
O=c1[nH]c(COc2ccccc2)nc2ccccc12,-4.7%,20.6µM*,u,x,-5.8%,u
Cc1cc(-n2c(C)cc(C(=O)CN3C(=O)NC4(CCCCC4C)C3=O)c2C)no1 (stereo unspecified),4.2%,-18.9%,u,-6.1%,-0.1%,i
CC(C)(C)C1CCc2c(sc3ncn(N)c(=N)c23)C1 (stereo unspecified),-29.8%,16.4µM*,6.51µM*,x,-78.1%,i
CC(C)CN(C(=O)c1cccc(Cl)c1)c1c(N)n(CC(C)C)c(=O)[nH]c1=O,8.0%,21.2%,-5.3%,7.8%,2.2%,i
COc1ccc(-c2[nH]c(-c3ccc(C(=O)O)cc3)nc2-c2ccccc2)cc1,-18.8%,-14.0%,-25.0%,6.5%,0.2%,i
O=C(CCS(=O)(=O)c1nc(-c2cccs2)cc(C(F)(F)F)n1)Nc1ccc(F)c(Cl)c1,20µM*,4.61µM*,9.2µM*,x,11.2µM*,x
COc1ccc(N2CCN(S(=O)(=O)c3ccc(OC)c(-c4noc(C)n4)c3)CC2)cc1,-3.8%,-14.1%,-20.0%,x,20.9%,x
